Results filed as inconclusive are left out. A number with no mark means an inactive call. Activity calls are given as the source filed them. The call rests on the fitted dose curve; in most records, active means well fitted curve in either direction with a large enough effect (not every such curve was filed as active); inconclusive means small, poorly fitted or top-dose-only effect, or another doubt; inactive means flat fitted curve, though single readings scatter.

Results on 40 compounds are retold here after PubChem BioAssay (NCATS).
On the % scale 0 is the no-effect control and ±100 the full control effect.

One test can be described thus: AP1 Signaling Pathway (AID 357).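 Further: ME-180 reporter cells stimulated with EGF at its EC50 level.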 To be noted: ME-180 AP-1-bla reporter, EGF-induced, beta-lactamase ratio, 5 h; at 17.2 µM (top of the series) unless noted. In a few lines:
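Modulation of EGF-driven AP-1 transcription was assessed with a beta-lactamase reporter in ME-180 cells. Compound and EC50 EGF were co-incubated 5 hours at 37 °C before 2.5-hour CCF4 loading at room temperature and dual-emission reading.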
Regarding `CCCN(CCC)c1nc2ccccc2nc1C(C#N)C(=O)OC(C)COC` (centres undefined), the activity change, negative = inhibition is -15.4%.
Take `CCOC(=O)C1=C(C)NC(C)=C(C(=O)OC)[C@H]1c1cccc(Cl)c1Cl`: the activity change, negative = inhibition is -9.86% [at 38 µM].
Still for that read-out and setting: for `CCc1nc(N2CCCC2)c(C#N)c2c1CCCC2` the value was -16.4%; for `CC[C@H](c1ccccc1)c1cc(C(C)(C)C)cc(C(C)(C)C)c1O`, 7.36% [at 7.69 µM]; for `CCCCCNC(=O)c1c(N)n(/N=C/c2ccco2)c2nc3ccccc3nc12`, 20.3%.
Same read-out and setting: the result for `COc1ccc(C2=CC(c3ccc(C)cc3)n3nnnc3N2)cc1` (centres undefined) reads -20.8%; that for `CC(C)Oc1ccc(C(=O)CCN2CCCCC2)cc1`, -9.61%; that for `COc1cccc(/C(O)=C2/C(=O)C(=O)N(CCCN(C)C)C2c2cccc(Cl)c2)c1` (centres undefined), 5.09%.
Consider `COC(=O)c1[nH]c2cc(OC)ccc2c1NC(=O)CCN1CCCC(C)(C)C1`, for which the activity change, negative = inhibition was -14.5%.
For `C[N+](C)(C)CCN(Cc1cccs1)c1ccccn1`, the activity change, negative = inhibition was -6.68% [at 7.69 µM].
On to `Cc1cccn2c(=O)c(/C=C(\C#N)S(=O)(=O)c3ccccc3)c(N3CCN(C)CC3)nc12`, for which the activity change, negative = inhibition is -0.352%.
Turning to `Clc1ccc([C@@H](c2ccccc2Cl)C(Cl)Cl)cc1`, the activity change, negative = inhibition was -7.25% [at 38 µM].
Same read-out and setting: for `CCOCCSc1nc2c(c(=O)[nH]c(=O)n2C)n1CCCc1ccccc1` the value was 3.98%.
The same measure, in the same setting: the result for `COc1nc(N(C)S(=O)(=O)c2ccc(C)cc2)nc(C)c1Cl` reads -2.26%; that for `CCOC(=O)c1sc2c(c1C)c(=O)c(C(=O)OCC)cn2CC`, -9.16%.
For `CCC(=O)Nc1c(C#N)c2nc3ccccc3nc2n1C1CCCCC1`, the activity change, negative = inhibition is -0.0903%.
Same read-out and setting: the result for `CCCCCCc1cc2cc(-c3nnc(-c4ccccc4O)o3)c(=O)oc2cc1O` reads -3.45%; that for `Cc1ccc(S(=O)(=O)c2cc3c(=O)n4ccccc4nc3n(C)c2=N)cc1`, 23.8%; that for `CC(CN1CCN(C)CC1)OC(=O)c1ccc(Cl)cc1Cl` (centres undefined), 12%.
Same read-out and setting: for `NC[C@@H]1O[C@@H](O[C@H]2[C@@H](O)[C@H](O[C@@H]3[C@H](O)[C@H](N)C[C@H](N)[C@H]3O[C@@H]3O[C@@H](CO)[C@H](O)[C@H](O)[C@@H]3N)O[C@H]2CO)[C@H](N)[C@H](O)[C@@H]1O` the value was 7.75% [at 38 µM]; for `CCc1ccc(-c2cn3nc(C)c(C)nc3n2)cc1`, 0.521%; for `N#Cc1c(N)n(CCOC(=O)c2ccc(Cl)cc2)c2nc3ccccc3nc12`, 19.1%.
With `COCCCNC(=O)c1c(N)n(/N=C/c2cccnc2)c2nc3ccccc3nc12`, the activity change, negative = inhibition was -15.5%.
As to `CC12CN3CC(C)(CN(C1)C3c1ccc(Br)cc1O)C2` (centres undefined), the activity change, negative = inhibition is -9.61%.
The same measure, in the same setting: for `C[N+](C)(C)[C@@H](C1=CCCC1=O)c1ccccc1` the value was 3.55% [at 7.69 µM].
As to `CC1(C)CCN(Cc2ccccc2)C1CC#N` (centres undefined), the activity change, negative = inhibition is -13.4%.
On the same count and under the same terms, for `Cc1cccc(CNc2ccnc(-c3ccc(N(C)C)cc3)n2)c1` the value was -16% [at 7.69 µM].
Still for that read-out and setting: the result for `Cc1ccc(CNC(=O)c2cc3c(=O)n4ccccc4nc3n(Cc3ccco3)c2=N)cc1` reads 5.13%; that for `O=C(CCN1CCc2ccccc2CC1)c1ccc2c(c1)OCCO2`, -22%.
`CNc1oc(-c2ccccc2Cl)nc1C#N`: the activity change, negative = inhibition was -4.94%.
`N#CC1=C(N)OC2=C(C(=O)CCC2)[C@]12C(=O)N(CC(N)=O)c1ccccc12`: the activity change, negative = inhibition was 12%.
Still for that read-out and setting: the result for `c1ccc2c(c1)NC(c1ccncc1)n1c-2nc2ccccc21` (centres undefined) reads -17.1%; that for `O=C1c2ccccc2-c2onc3ccc(NCc4ccco4)c1c23`, -13%; that for `Cc1nc(Sc2cccn2C)c(C(F)(F)F)c(=O)[nH]1`, -5.32%.
Take `CCC1(C)Cc2c(sc3c2c(=O)n(C)c2nnc(SCc4ccc5c(c4)OCO5)n32)CO1` (centres undefined): the activity change, negative = inhibition was 11.8%.
The same measure, in the same setting: the result for `CCN1CCN(c2nc3c(C)cccn3c(=O)c2/C=C(\C#N)S(=O)(=O)c2ccccc2)CC1` reads -5.82%; that for `Cc1ccccc1C(=O)c1ccc2c(c1)n(C)c(=O)n2C`, 4.88%; that for `N=c1c(C(=O)NCc2ccccc2)cc2c(=O)n3ccccc3nc2n1Cc1ccco1`, -5.29%.
Still for that read-out and setting: the result for `CCc1cc(=O)oc2c(CN3CCCC3)c(O)c(Cl)cc12` reads 12.3%; that for `O=C(c1ccc(=O)oc1)N1CCOCC1`, 17.3%.

A further test in a line: Stat Signaling Pathway (AID 446).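 Further: ME-180 cervical cancer cells given 40 pM IL-6 alongside compound; SIE-controlled beta-lactamase reporter measured as 460/530 nm FRET emission ratio.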 Conditions: ME-180 (cervical carcinoma) SIE beta-lactamase reporter, IL-6 stimulated, 5 h; at 17.2 µM (top of the series) unless noted. In a few lines:
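Normalization used AC90 stimulation (300 pM IL-6) and AC90 inhibition (125 nM pan-JAK inhibitor at 40 pM IL-6). The underlying signal is SIE-driven beta-lactamase in ME-180 cells after 5 h IL-6 exposure with compound.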
`CCCN(CCC)c1nc2ccccc2nc1C(C#N)C(=O)OC(C)COC` (centres undefined): the activity, negative = inhibition was -20.4%.
`CCOC(=O)C1=C(C)NC(C)=C(C(=O)OC)[C@H]1c1cccc(Cl)c1Cl`: the activity, negative = inhibition is -0.0099% [at 38 µM].
Take `CCc1nc(N2CCCC2)c(C#N)c2c1CCCC2`: the activity, negative = inhibition was -19.9%.
Take `CC[C@H](c1ccccc1)c1cc(C(C)(C)C)cc(C(C)(C)C)c1O`: the activity, negative = inhibition is 3.9% [at 7.69 µM].
Still for that read-out and setting: for `CCCCCNC(=O)c1c(N)n(/N=C/c2ccco2)c2nc3ccccc3nc12` the value was 28.5%.
Consider `COc1ccc(C2=CC(c3ccc(C)cc3)n3nnnc3N2)cc1` (centres undefined), for which the activity, negative = inhibition is -14.7%.
The same measure, in the same setting: for `CC(C)Oc1ccc(C(=O)CCN2CCCCC2)cc1` the value was -10.9%; for `COc1cccc(/C(O)=C2/C(=O)C(=O)N(CCCN(C)C)C2c2cccc(Cl)c2)c1` (centres undefined), 5.04%; for `COC(=O)c1[nH]c2cc(OC)ccc2c1NC(=O)CCN1CCCC(C)(C)C1`, 2.32%.
On the same count and under the same terms, the result for `C[N+](C)(C)CCN(Cc1cccs1)c1ccccn1` reads -4.68% [at 7.69 µM]; that for `Cc1cccn2c(=O)c(/C=C(\C#N)S(=O)(=O)c3ccccc3)c(N3CCN(C)CC3)nc12`, 3.87%.
Regarding `Clc1ccc([C@@H](c2ccccc2Cl)C(Cl)Cl)cc1`, the activity, negative = inhibition is 2.17% [at 38 µM].
Same read-out and setting: the result for `CCOCCSc1nc2c(c(=O)[nH]c(=O)n2C)n1CCCc1ccccc1` reads -3.21%; that for `COc1nc(N(C)S(=O)(=O)c2ccc(C)cc2)nc(C)c1Cl`, 5.02%; that for `CCOC(=O)c1sc2c(c1C)c(=O)c(C(=O)OCC)cn2CC`, 6.04%.
In the case of `CCC(=O)Nc1c(C#N)c2nc3ccccc3nc2n1C1CCCCC1`, the activity, negative = inhibition was 20.4%.
`CCCCCCc1cc2cc(-c3nnc(-c4ccccc4O)o3)c(=O)oc2cc1O`: the activity, negative = inhibition is 73.1% [activator] (active).
For `Cc1ccc(S(=O)(=O)c2cc3c(=O)n4ccccc4nc3n(C)c2=N)cc1`, the activity, negative = inhibition was 26.2%.
With `CC(CN1CCN(C)CC1)OC(=O)c1ccc(Cl)cc1Cl` (centres undefined), the activity, negative = inhibition is -1.03%.
The same measure, in the same setting: the result for `NC[C@@H]1O[C@@H](O[C@H]2[C@@H](O)[C@H](O[C@@H]3[C@H](O)[C@H](N)C[C@H](N)[C@H]3O[C@@H]3O[C@@H](CO)[C@H](O)[C@H](O)[C@@H]3N)O[C@H]2CO)[C@H](N)[C@H](O)[C@@H]1O` reads -13.5% [at 38 µM].
Take `CCc1ccc(-c2cn3nc(C)c(C)nc3n2)cc1`: the activity, negative = inhibition was 11.8%.
As for `COCCCNC(=O)c1c(N)n(/N=C/c2cccnc2)c2nc3ccccc3nc12`, the activity, negative = inhibition was -20.9%.
Turning to `CC12CN3CC(C)(CN(C1)C3c1ccc(Br)cc1O)C2` (centres undefined), the activity, negative = inhibition is -0.00253%.
In the case of `C[N+](C)(C)[C@@H](C1=CCCC1=O)c1ccccc1`, the activity, negative = inhibition is -12.6% [at 7.69 µM].
On the same count and under the same terms, the result for `CC1(C)CCN(Cc2ccccc2)C1CC#N` (centres undefined) reads 6.87%; that for `Cc1cccc(CNc2ccnc(-c3ccc(N(C)C)cc3)n2)c1`, -22.6% [at 7.69 µM].
Same read-out and setting: the result for `Cc1ccc(CNC(=O)c2cc3c(=O)n4ccccc4nc3n(Cc3ccco3)c2=N)cc1` reads 22.1%; that for `O=C(CCN1CCc2ccccc2CC1)c1ccc2c(c1)OCCO2`, 12.8%; that for `CNc1oc(-c2ccccc2Cl)nc1C#N`, -0.918%.
As for `N#CC1=C(N)OC2=C(C(=O)CCC2)[C@]12C(=O)N(CC(N)=O)c1ccccc12`, the activity, negative = inhibition was 1.02%.
Still for that read-out and setting: the result for `c1ccc2c(c1)NC(c1ccncc1)n1c-2nc2ccccc21` (centres undefined) reads -7.32%; that for `O=C1c2ccccc2-c2onc3ccc(NCc4ccco4)c1c23`, -1.03%; that for `Cc1nc(Sc2cccn2C)c(C(F)(F)F)c(=O)[nH]1`, -1.21%.
On the same count and under the same terms, for `CCC1(C)Cc2c(sc3c2c(=O)n(C)c2nnc(SCc4ccc5c(c4)OCO5)n32)CO1` (centres undefined) the value was -3.34%; for `CCN1CCN(c2nc3c(C)cccn3c(=O)c2/C=C(\C#N)S(=O)(=O)c2ccccc2)CC1`, -5.71%.
As for `Cc1ccccc1C(=O)c1ccc2c(c1)n(C)c(=O)n2C`, the activity, negative = inhibition was -15.6%.
Still for that read-out and setting: for `N=c1c(C(=O)NCc2ccccc2)cc2c(=O)n3ccccc3nc2n1Cc1ccco1` the value was 19.8%.
Same read-out and setting: for `CCc1cc(=O)oc2c(CN3CCCC3)c(O)c(Cl)cc12` the value was 4.15%.
Still for that read-out and setting: the result for `O=C(c1ccc(=O)oc1)N1CCOCC1` reads -0.795%.
